Source: PubChem (National Center for Advancing Translational Sciences (NCATS))
A selection: hits, their analogues and other compounds. The true share with any hit is near 3.2%.
USP2a inh: qHTS Assay for Inhibitors of Ubiquitin-specific Protease USP2a Using CHOP2 as the Reporter | Ubiquitin carboxyl-terminal hydrolase 2 (Homo sapiens), O75604 | USP2 core, Ub-CHOP2 coupled fluorogenic reporter, 485/531 | Potency, µM (doses to about 38.3 µM), for inactives: at the highest dose activity change, negative = inhibition, hits mostly inhibitors | 0.01% of 330,000 active | AID 463254, 2010;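 also: potency is read from the fitted curve at half-maximal effect; plate controls were DMSO wells for no effect and full inhibition by NEM control for full effect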
Target sequence (O75604 whole entry, looked up): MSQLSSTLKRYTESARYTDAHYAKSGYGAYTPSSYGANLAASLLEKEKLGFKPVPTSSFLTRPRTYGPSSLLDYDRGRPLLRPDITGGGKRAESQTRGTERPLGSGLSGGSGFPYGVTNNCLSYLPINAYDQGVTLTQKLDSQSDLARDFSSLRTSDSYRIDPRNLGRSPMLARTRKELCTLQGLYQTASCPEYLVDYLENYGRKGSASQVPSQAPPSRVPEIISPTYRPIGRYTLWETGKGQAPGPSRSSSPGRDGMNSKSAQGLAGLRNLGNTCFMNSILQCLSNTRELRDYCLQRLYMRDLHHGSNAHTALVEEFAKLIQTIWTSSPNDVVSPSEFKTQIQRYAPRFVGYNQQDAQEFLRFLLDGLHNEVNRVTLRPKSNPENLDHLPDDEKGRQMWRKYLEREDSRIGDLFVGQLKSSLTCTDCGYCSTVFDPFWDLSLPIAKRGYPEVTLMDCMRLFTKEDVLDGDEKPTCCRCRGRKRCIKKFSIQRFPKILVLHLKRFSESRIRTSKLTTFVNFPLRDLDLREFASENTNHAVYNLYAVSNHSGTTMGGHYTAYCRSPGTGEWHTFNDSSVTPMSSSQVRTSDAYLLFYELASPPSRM
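Deubiquitinase activity read as fluorescence (485/531 nm) after Ub-CHOP2 cleavage activates the enterokinase reporter on its substrate; USP2 core 10nM, Ub-CHOP2 and substrate 25nM each, 30min compound preincubation then 60min RT; data normalized to NEM, curves fitted.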
FBPA coupling cs: qHTS Assay for Inhibitors of Fructose-1,6-bisphosphate Aldolase from Giardia Lamblia: Coupling assay counterscreen; coupling enzyme system counterscreen, AmpLite Red fluorescence; activity change, negative = inhibition, % at 58.2 µM, hits read low; 0.67% of 290,000 active; AID 2472, 2010; in the data active = activity change below about -30%
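Counterscreen lacking aldolase: glyceraldehyde-3-phosphate coupling-enzyme reagent preincubated 10 min at RT with compound (at 57.5 uM final), then substrate/coupling system with AmpLite Red added; fluorescence read at 525/598 nm after 20 min RT.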
GALK inhibitor: qHTS Assay for Inhibitors of Human Galactokinase (GALK) | P51570 | Purified GALK, Kinase-Glo residual ATP luminescence | Potency, µM (doses to about 57.5 µM), without a hit: at the top dose activity change, negative = inhibition, most hits filed as inhibitors | 0.007% of 270,000 active | AID 1868, 2009; also: potency is read from the fitted curve at half-maximal effect
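Human GALK (5 nM) with 35 uM ATP and 100 uM galactose in 20 mM HEPES pH 8.0, 5 mM MgCl2, 60 mM NaCl, 1 mM DTT, 0.01% BSA. After 1 h at room temperature, leftover ATP was read by Kinase-Glo Plus luminescence.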
PLK1 PBD inh: qHTS for Inhibitors of PLK1-PDB (polo-like kinase 1 - polo-box domain): Primary Screen; 2.8% of 360,000 active; AID 720504, 2013; Plk1 PBD binding of FITC phosphopeptide, fluorescence polarization; Potency, µM, for inactives: max response, negative = inhibition, most hits filed as inhibitors; Serine/threonine-protein kinase PLK1 (Homo sapiens), P53350; also: potency is read from the fitted curve at half-maximal effect; series mostly up to about 57 µM; nearly all actives have a fitted effect of over 65% in size
VDR inh: Inhibitors of the vitamin D receptor (VDR): qHTS. AID 504847, 2011. VDR-SRC2-3 peptide fluorescence polarization, 2 h. Potency, µM, inactives show max response, negative = inhibition, most hits filed as inhibitors. 0.93% of 400,000 active; also: potency is read from the fitted curve at half-maximal effect
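Two reagent solutions held at 4 deg C in the dark were dispensed, compounds pinned at 23 nl, and the mixture incubated 2 h at room temperature. Read-out: fluorescence polarization of VDR–SRC2-3 peptide binding.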
USP1-UAF1 inh: Inhibitors of USP1/UAF1: Primary Screen. recombinant USP1/UAF1, Ub-Rhodamine cleavage fluorescence. AID 743255, 2014. Potency, µM (top dose mostly 57.1 µM), for inactives: at the top dose activity change, negative = inhibition, hits mostly inhibitors. 0.23% of 390,000 active; also: potency is read from the fitted curve at half-maximal effect; nearly all actives have a fitted effect of over 60% in size
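1 nM enzyme complex + cpd, 15 min RT; start with Ub-Rho 150nM final; kinetic fluorescence ex 480/em 540, 6 reads q60 s. Buffer 50mM HEPES pH 7.8, 0.5mM EDTA, 0.1 mg/ml BSA, 1mM TCEP, 0.01% Tween-20.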
* hit, by the source's call; ? = inconclusive; · = not tested or not shown. Unless noted, calls follow the shape of the dose curve; as a rule, active = well fitted curve in the direction sought with a large enough effect; inconclusive = small, poorly fitted or top-dose-only effect, or another doubt; inactive = no such curve, though single readings can be large; an effect the other way counts as inactive or inconclusive. Unless noted, % is scaled to controls: 0 for no effect and ±100 for the full control effect.

SMILES	USP2a inh	FBPA coupling cs	GALK inhibitor	PLK1 PBD inh	VDR inh	USP1-UAF1 inh
O=C1NN(c2ccccc2)C(=O)/C1=C\c1ccccc1OCC(=O)N1CCOCC1	1%	·	0%	21µM*	?	-12%
COc1ccc(C(=O)C(CN2CCOCC2)c2ccccc2)cc1 (stereo unspecified)	1%	3	0%	-4%	-10%	-4%
O=C(COc1ccccc1F)Nc1cc(S(=O)(=O)Nc2cccc(Cl)c2)ccc1O	5%	·	·	24µM*	-19%	-26%
COc1cc(C)c(NC(=O)C(=S)NCCc2ccccc2)cc1C	0%	4	8%	12µM*	?	-15%
Cn1cc(/C=C(\NC(=O)c2ccccc2)C(=O)NCCN2CCOCC2)c2ccccc21	0%	·	5%	-12%	2%	-12%
COc1ccc(NC(=O)COC(=O)Cc2ccccc2[N+](=O)[O-])cc1OC	0%	0	1%	3%	-23%	-12%
COC(=O)C1C(=O)C2=C(CC1C)NC(=O)CC2c1cccc(C)c1 (stereo unspecified)	1%	3	-3%	27µM*	-23%	-18%
O=C(CCCC(=O)c1ccc(O)cc1)c1ccc(O)cc1	-1%	·	·	6%	-13%	-2%
CCN(CC)Cc1c(O)ccc2c1O/C(=C\C=C\c1ccccc1)C2=O	?	0	1%	0%	-4%	32µM*
O=C(O)c1ccccc1S(=O)CCO (stereo unspecified)	1%	4	0%	0%	20%	-21%
COc1cccc(C2C(C#N)=C(N)OC(C(C)(C)C)=C2C#N)c1 (stereo unspecified)	3%	-29	0%	-26%	0%	-14%
Cc1ccccc1NC(=O)N1CCN(S(=O)(=O)c2ccccc2)CC1	-1%	4	-1%	17µM*	-20%	-21%
COc1ccc2cc(/C=N/O)c(Cl)nc2c1	-2%	-3	3%	-9%	-20%	-12%
Cc1cc(OC(=O)c2cccc(Br)c2)c([N+](=O)[O-])c(=O)[nH]1	3%	-3	·	-4%	-10%	?
CC1(Cc2ccc(F)cc2)C(=O)Nc2c(Cl)cccc21 (stereo unspecified)	·	·	·	7%	·	·
O=C(Oc1ccc(Br)cc1C(=S)N1CCOCC1)c1ccc([N+](=O)[O-])cc1[N+](=O)[O-]	5%	-18	-1%	6µM*	?	-17%
COCCNC(=S)N1CCN(c2nc(-c3ccc(Cl)cc3)cs2)CC1	1%	-1	·	24µM*	-13%	?
O=C(O)CCn1cc(/C=C/C(=O)c2ccc(Cl)cc2)c(-c2ccc(Br)cc2)n1	-2%	11	-3%	?	40µM*	-19%
Cn1nnnc1SCc1ccc(Cl)cc1	1%	0	1%	0%	-9%	-19%
Cc1ccccc1NC(=S)Nn1cnnc1	0%	·	2%	15µM*	?	-3%
CN(C(=O)c1ccc2c(=O)n3c(nc2c1)CCCCC3)c1ccccc1F	4%	-1	-2%	-14%	4%	-7%
c1ccc(CCc2nn3c(Cn4nnc5ccccc54)nnc3s2)cc1	-1%	1	1%	13µM*	?	-17%
Cc1ccc(CNC(=O)C2CCC(=O)N(Cc3ccc(Cl)cc3)C2)cc1F (stereo unspecified)	-4%	·	-3%	0%	-8%	4%
O=C(O)COc1ccc(/C=C/C(=O)c2ccc3ccccc3c2)cc1	1%	4	-4%	-29%	28µM*	-14%
O=S(=O)(Nc1ccc(NS(=O)(=O)c2ccccc2)c2ccccc12)c1ccccc1	·	·	·	5%	·	-11%
COc1cc(OC)c(NS(=O)(=O)c2ccc3c(c2)NC(=O)CO3)cc1Cl	6%	·	-2%	6.7µM*	?	-24%
